Only some compounds are listed: those with a hit (about 2.4% of all), similar ones and a draw of the others.
ULK1 primary: blocks human autophagy kinase ULK1; 1.9% of 30,000 active; AlphaScreen Atg13 phosphorylation by ULK1, luminescence; O75385; inhibition, % at 5.96 µM; AID 1259251; in the data active = inhibition above about 43%
ASK1 primary: human ASK1 kinase inhibition, primary screen; 0.99% of 22,000 active; AlphaScreen MKK6 phosphorylation by ASK1, luminescence; Q99683; inhibition, % at 7.44 µM; AID 1159602; in the data active = inhibition above about 35%
Target sequence (Q99683 whole entry, looked up): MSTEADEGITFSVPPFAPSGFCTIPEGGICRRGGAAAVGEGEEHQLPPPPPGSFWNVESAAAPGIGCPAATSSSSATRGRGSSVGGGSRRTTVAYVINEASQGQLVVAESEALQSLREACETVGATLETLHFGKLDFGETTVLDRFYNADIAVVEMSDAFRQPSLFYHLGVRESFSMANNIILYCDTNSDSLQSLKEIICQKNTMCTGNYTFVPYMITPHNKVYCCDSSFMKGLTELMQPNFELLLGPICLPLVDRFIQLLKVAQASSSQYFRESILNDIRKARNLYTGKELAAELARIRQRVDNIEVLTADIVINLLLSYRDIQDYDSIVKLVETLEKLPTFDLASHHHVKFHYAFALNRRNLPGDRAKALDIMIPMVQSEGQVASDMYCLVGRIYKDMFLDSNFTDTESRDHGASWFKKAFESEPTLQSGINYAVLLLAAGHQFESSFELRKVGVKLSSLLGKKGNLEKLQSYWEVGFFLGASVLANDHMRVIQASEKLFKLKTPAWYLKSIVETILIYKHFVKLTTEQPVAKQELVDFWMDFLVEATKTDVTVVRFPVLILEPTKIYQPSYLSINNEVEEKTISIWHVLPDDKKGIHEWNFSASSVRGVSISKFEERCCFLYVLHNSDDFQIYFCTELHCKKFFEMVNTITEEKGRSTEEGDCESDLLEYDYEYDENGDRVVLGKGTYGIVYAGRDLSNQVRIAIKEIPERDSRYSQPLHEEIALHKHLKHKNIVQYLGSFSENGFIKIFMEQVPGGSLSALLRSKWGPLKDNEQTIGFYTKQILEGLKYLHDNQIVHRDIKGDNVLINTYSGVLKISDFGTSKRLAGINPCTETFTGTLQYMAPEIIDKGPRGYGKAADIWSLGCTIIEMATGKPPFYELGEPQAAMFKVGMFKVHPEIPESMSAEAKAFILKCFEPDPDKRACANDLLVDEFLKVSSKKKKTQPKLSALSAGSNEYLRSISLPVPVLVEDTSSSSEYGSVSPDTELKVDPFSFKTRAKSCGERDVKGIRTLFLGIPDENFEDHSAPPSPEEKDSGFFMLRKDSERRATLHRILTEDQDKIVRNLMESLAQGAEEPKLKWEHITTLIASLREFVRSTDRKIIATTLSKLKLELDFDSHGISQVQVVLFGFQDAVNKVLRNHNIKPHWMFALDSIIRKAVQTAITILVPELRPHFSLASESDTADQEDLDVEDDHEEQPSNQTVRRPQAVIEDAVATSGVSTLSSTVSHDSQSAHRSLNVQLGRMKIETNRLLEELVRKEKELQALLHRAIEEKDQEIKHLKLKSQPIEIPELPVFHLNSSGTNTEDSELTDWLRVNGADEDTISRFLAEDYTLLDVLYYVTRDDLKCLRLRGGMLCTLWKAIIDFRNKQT
Hits are given with their value; . = inactive; / = no result given.

SMILES | ULK1 primary | ASK1 primary
COc1ccc(CCNc2nc(Nc3ccccc3)nc3c2ncn3C2CCCCC2)cc1 | . | .
CNC(=O)c1ccccc1Nc1cc(Nc2ccc3c(c2)CCC(=O)N3C)ncc1C(F)(F)F | 89.5 | .
O=C(NCCCN1CCCC1=O)c1cc(Nc2ccc(N3CCOCC3)cc2)nc2ccccc12 | . | .
CCN(CC)C(=O)C1CCCN(c2cccc(C(=O)Nc3ccc(N4CCOCC4)cc3)n2)C1 (configuration not stated) | 52 | .
c1cnc2ccc(Nc3nc4ncnc(Nc5ccc6c(c5)OCO6)c4[nH]3)cc2c1 | . | .
Cn1cc(-c2ccc3cnc(Nc4ccc(N5CCOCC5)nc4)nc3c2Cl)cn1 | 78.2 | .
c1ccc(Nc2nc(N3CCN(c4ccccn4)CC3)nc3c2ncn3C2CCCCC2)cc1 | . | .
Cc1[nH]ncc1-c1ccc2cnc(Nc3ccc(-n4cnc(N5CCOCC5)n4)cc3)nc2c1 | 76.2 | .
CNC(=O)c1cc(F)ccc1Nc1cc(Nc2ccc3c(c2)CC(=O)N3)ncc1C(F)(F)F | 65.5 | .
Cc1ncn(-c2ccc(Nc3ncc4cccc(-c5ccnc(N6CCOCC6)c5)c4n3)cc2)n1 | . | .
CC1CN(c2ncn(-c3ccc(Nc4ncc5ccc(-c6cnn(C)c6)c(Cl)c5n4)cc3)n2)CC(C)O1 (configuration not stated) | 53 | .
COc1ccc(-c2nc(C)cc(Nc3ccc(N4CCOCC4)cc3)n2)cn1 | . | .
Fc1ccc(N2CCn3c(SCc4cccnc4)nnc32)cc1 | . | /
O=C(NCc1cccnc1)c1cccc(Nc2ccccc2)n1 | . | .
O=C1CCCN1CCn1cnc2c(Nc3ccc(Oc4ccccc4)cc3)nc(Nc3ncccn3)nc21 | . | .
COc1cc(NC(=O)c2cccc(-n3cc(NC(=O)Nc4ccccc4Cl)cn3)c2)cc(OC)c1OC | . | .
Oc1ccc(CCNc2nc(Cl)nc3c2ncn3Cc2ccc(C(F)(F)F)cc2)cc1 | . | .
CN(C)c1cccc(Nc2nc(NCCCN3CCCC3=O)c3ncn(-c4ccsc4)c3n2)c1 | . | .
Nc1nccc(Nc2ccnc(Nc3ccc(N4CCOCC4)cc3)c2)n1 | 43.3 | .
CN(C)c1cccc(Nc2nc(Nc3ccccc3)c3ncn(-c4ccsc4)c3n2)c1 | . | .
c1nc2nc(Nc3ccc(N4CCOCC4)cc3)nc(NC3CC3)c2[nH]1 | 56 | .
Cc1nc(C)n(-c2ccc(Nc3cc4cc(-c5cn[nH]c5)ccc4cn3)cc2)n1 | 81 | .
O=C(NCCc1ccc(O)cc1)c1ccc2nc(Nc3ccncn3)sc2c1 | . | .
Cn1cc(-c2ccc3cnc(Nc4ccc(-n5cnc(N6CCOCC6)n5)cc4)nc3c2OCCN2CCOCC2)cn1 | . | .
Cc1cc(Nc2ccccc2)nc(Nc2ccc(C(F)(F)F)cc2)n1 | . | .
SMILES | ULK1 primary | ASK1 primary
CNC(=O)c1ccncc1Nc1cc(Nc2ccc3c(c2)CC(=O)N3)ncc1C(F)(F)F | 56 | .
CC(=O)Nc1ccc(NC(=O)c2cncc(-c3ccc(N4CCOCC4)nc3)c2)cc1 | . | .
O=C(Nc1ccc(N2CCOCC2)cc1)c1cccc(Nc2ccncc2)c1 | 69.5 | .
COc1cc(Nc2nc(-c3ccc(C(=O)NC4CC4)cc3)nc3c2ncn3C2CCCCC2)cc(OC)c1OC | . | .
COc1ccc(CCNC(=O)c2cnc(Nc3ccccn3)s2)cc1 | . | .
CCCNc1cc(C)nc(-c2ccc(C(=O)NC3CC3)cc2)n1 | . | .
O=C(Nc1ccccc1)Nc1cnn(-c2ccc3c(c2)C(Nc2ccc(N4CCOCC4)cc2)CCC3)c1 (configuration not stated) | 45 | .
Cn1cc(-c2ccc3cnc(Nc4ccc(-n5cnc(N6CCOCC6)n5)cc4)cc3c2)cn1 | 73.7 | .
O=C(O)c1ccc(OCCN2CCCCC2)cc1 | . | /
O=C(Nc1ccc(N2CCOCC2)cc1)c1csc(Nc2ccncn2)n1 | . | .
COc1cc(NC(=O)c2ccnc(-c3ccc(N4CCN(C)CC4)cc3)c2)cc(OC)c1OC | . | .
Cc1cc(Nc2ccccc2)nc(-c2ccc(C(=O)N3CCN(C)CC3)cc2)n1 | . | .
CNS(=O)(=O)c1ccccc1Nc1cc(Nc2ccc3c(c2)CCC(=O)N3)ncc1C(F)(F)F | 90 | .
OC(Cc1ccccc1)c1c[nH]c2ccc(-c3ccncc3)cc12 (configuration not stated) | . | .
c1ccc(CNc2nc(NCc3ccc4c(c3)OCO4)nc3c2ncn3-c2ccsc2)cc1 | . | .

Screens (PubChem)
